# In PubChem BioAssay (NCATS):
# Inconclusive results are not listed. Entries that show only a call come without a potency. Active and inactive are the calls of the source. The call rests on the fitted dose curve; in most records, active means well fitted inhibition curve with a large enough effect; inconclusive means small, poorly fitted or top-dose-only effect; inactive means flat fitted curve, though single readings scatter.
# Biological target: Calcium and integrin-binding protein 1 (Homo sapiens) (UniProt Q99828)
# Sequence (Q99828 whole entry, looked up): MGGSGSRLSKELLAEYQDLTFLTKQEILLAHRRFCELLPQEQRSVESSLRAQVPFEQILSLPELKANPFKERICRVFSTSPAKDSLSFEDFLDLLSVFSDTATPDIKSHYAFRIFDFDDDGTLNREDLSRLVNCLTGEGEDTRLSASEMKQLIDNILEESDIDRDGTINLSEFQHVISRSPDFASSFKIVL
# Assay: Primary qHTS for Identification of Calcium Integrin Binding Protein 1 (CIB1) Competitor (AID 1508620);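 further: GST tagged CIB1 binding a fluorescein labelled alphaIIb integrin peptide tracer; top concentration of the series differs between compounds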
# Conditions: CIB1-GST / FITC-alphaIIb peptide fluorescence polarization; series mostly up to 114 µM
# Procedure, shortened: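 CIB1-GST (1 uM final) and compound incubated 15 min at room temperature before adding FITC-alphaIIb peptide tracer (100 nM final). Competition for binding read by fluorescence polarization (ex 480, em 540) after another 15 min at room temperature.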
row,Compound,Potency
1,COC(=O)c1sccc1S(=O)(=O)Nc1ccc(Nc2ccccc2)cc1OC,inactive
2,COc1cc2c(c(OC)c1CC=C(C)C)C[C@H](c1ccc(O)c(CC=C(C)C)c1O)CO2,inactive
3,C=C(C(=O)O[C@H]1C/C(C)=C/CC/C(CO)=C/[C@H]2OC(=O)C(=C)[C@H]12)C(O)CO (some centres undefined),inactive
4,C=C1C(=O)O[C@@H]2[C@H]1CC[C@H](C)[C@]1(CCC(=O)O1)C2(C)O (some centres undefined),inactive
